In all, about 230,000 compounds went through this assay and about 1,500 (0.65%) were called active.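 The calls were made as follows: active = pattern-corrected inhibition of lipid staining of at least 50% with the nuclear-stain viability signal not falling by more than 50%; inactive = the rest, inconclusive results apart.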 Many of the other results were omitted from the sample, so actives are more common in it than they were.
test: TAG lipid buildup reduction in H9c2 cells – cell-based, uHTS, fluorescence, primary screen (AID 651582); conditions: Nile Red lipid (TAG) fluorescence, at 12.5 µM, cells loaded with 200 µM oleic acid; DAPI nuclei signal change (viability), lower = more cytotoxic: measured here: DAPI nuclei count viability; inhibition: stronger effect = higher value;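 as to inhibition: 0% = DMSO wells and 100% = triacsin C control wells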

Row | Compound | DAPI nuclei signal change (viability), lower = more cytotoxic | inhibition
1 | COc1cccc2sc(N(CCCN(C)C)C(=O)C(c3ccccc3)c3ccccc3)nc12 | -45.3% | 117% (active)
2 | Cc1ccc(OCC(=O)Nc2ccc(-c3nc4ncccc4o3)cc2)cc1 | 18.7% | 14% (inactive)
3 | CCOC(=O)N1CCN(C(=O)c2ccccc2N(Cc2ccccc2)S(=O)(=O)c2ccc(OC)cc2)CC1 | -41% | 53.3% (active)
4 | NC(=O)CSc1nnc(-c2cccc(S(=O)(=O)N3CCOCC3)c2)o1 | 2.86% | 9.91% (inactive)
5 | C=CCn1c(SCc2c(C)noc2C)nc2sc3c(c2c1=O)CCC(C)C3 (stereo not given) | -30.5% | 85.1% (active)
6 | CCCn1c(N)c(C(=O)CSc2nnc(Cc3cccs3)n2C2CC2)c(=O)[nH]c1=O | -3.34% | 5.02% (inactive)
7 | CCCNC(=O)C1(C)CCN(C(=O)c2ccc(F)cc2Cl)C1 (stereo not given) | 8.17% | 2.28% (inactive)
8 | CCOC(=O)/C=c1\s/c(=C\c2ccc(C#N)cc2)c(=O)n1CC(=O)Nc1cccc(C)c1C | -32.2% | 50.4% (active)
9 | CCc1nc2ccc(C(=O)Nc3cccc(OC)c3)cn2c1N(CCC(C)C)CCN(C)C | 0.0295% | 33.9% (inactive)
10 | CCCCCC(=O)Nc1ccc2oc(-c3ccncc3)nc2c1 | -5.68% | 4.08% (inactive)
11 | NC(=O)c1ncn([C@@H]2O[C@H](CNCc3cnc(N4CCOCC4)s3)[C@@H](O)[C@H]2O)n1 | -1.13% | 2.87% (inactive)
12 | CN(Cc1c(F)cccc1Cl)C(=O)COC(=O)Cn1cnc2ccccc2c1=O | 0.959% | -10.1% (inactive)
13 | Cc1cc(C)cc(NC(=O)NCc2ccccn2)c1 | 7.71% | -29.5% (inactive)
14 | O=C(Nc1ccc(-c2csc(Nc3cccc(C(F)(F)F)c3)n2)cc1)c1cccc(C(F)(F)F)c1 | -19.5% | 51.9% (active)
15 | O=C1c2ccccc2C(=O)c2c1cccc2N1CCN(Cc2ccccc2)CC1 | 4.09% | 114% (active)
16 | O=C(COc1ccc(Br)cc1)OCC(=O)c1ccc[nH]1 | 0.498% | -0.551% (inactive)
17 | CCCOC(=O)c1[nH]c2c(c1C)C(=O)CC(c1cccs1)C2 (stereo not given) | -13.9% | 64.7% (active)
18 | CN(C)CC(O)COc1ccc(C(C)(C)c2ccc(OCC(O)CN(C)C)cc2)cc1 (stereo not given) | 20% | 50.5% (active)
19 | Cc1ccc(/C=N/NC(=O)CN2CCN(Cc3ccccc3)CC2)s1 | 1.3% | 2.92% (inactive)
20 | CN(C)CCCN(C(=O)COc1ccccc1)c1nc2c(Cl)cccc2s1 | -0.936% | 15.4% (inactive)
21 | C=C(C)C(=O)O[C@H]1C/C(C)=C\C(=O)/C=C(\C)[C@H](O)[C@@H]2OC(=O)C(=C)[C@@H]21 | -49.2% | 51.2% (active)
22 | O=C(O)c1ccc(NN=CC2=C(N3CCOCC3)/C(=C/c3ccccc3)CC2)cc1 | 1.8% | 2.29% (inactive)
23 | O=C(CCc1ccc(S(=O)(=O)N2CCOCC2)cc1)OCC(=O)c1ccc(Br)cc1 | 5.4% | -35.9% (inactive)
24 | COc1ccc(S(=O)(=O)N2CCN(CC(=O)NCC3(N4CCOCC4)CCCCC3)CC2)cc1 | -5.18% | -1.89% (inactive)
25 | O=C(Cn1cnc2c(OCc3ccccc3)ncnc21)NCCCn1ccnc1 | 9.45% | -7.19% (inactive)

Row | Compound | DAPI nuclei signal change (viability), lower = more cytotoxic | inhibition
26 | Cc1ccccc1Nc1nnc(C)c(=O)[nH]1 | 1.64% | -16.3% (inactive)
27 | CCCCNc1c(-c2ccc(OC)c(Sc3ccc(OC)cc3)c2)nc2ccc(Cl)cn12 | 65.8% | 11.1% (inactive)
28 | Cn1nccc1NC(=O)Nc1ccc(OC(F)(F)F)cc1 | 0.761% | -19.5% (inactive)
29 | CC(=O)NC12CC3CC(C1)CC(C(=O)N1CCN(C(=O)c4ccco4)CC1)(C3)C2 | 0.13% | -4.34% (inactive)
30 | C=CCn1c(SCC(=O)NCC2CCCO2)nc2sc(C)c(C)c2c1=O (stereo not given) | 4.45% | -8.48% (inactive)
31 | COc1ccc(-c2ccc(CN3C(CC(C)C)C(=O)N(Cc4cn(CC5CCCCC5)nn4)CCS3(=O)=O)cc2)cn1 (stereo not given) | -15.9% | 31% (inactive)
32 | CC(C)OC(=O)c1ccc(NCc2cc(O)ccc2O)cc1Cl | -60.3% | 108% (inactive)
33 | Cc1ccn(CC(=O)NC2CCCN(Cc3ccccc3F)C2)n1 (stereo not given) | 1.69% | -15.9% (inactive)
34 | CN(C)C(=O)c1cccc(-c2cnc3c(NC=O)cc(-c4ccc(F)cc4)cn23)c1 | -3.97% | 30.4% (inactive)
35 | COc1ccc(CNC(=O)C[C@H]2C[C@H](C(=O)N3CCOCC3)[C@@]3(CCC4CCCC4)c4[nH]c5ccc(Cl)cc5c4CCN3C2=O)cc1OC | 0.251% | 63.8% (active)
36 | CCN(CC)C(=O)C1=C(C)N(Cc2ccccc2)C(=O)C(CC(=O)NC(c2ccccc2)c2ccccc2)C1 (stereo not given) | -1.27% | 22.4% (inactive)
37 | CN1CCn2cnc(C(=O)NCC(=O)OC(C)(C)C)c2C1=O | -1.68% | -2.56% (inactive)
38 | COc1ccc(C(=O)N(C)Cc2ccc(OC)c(OC)c2OC)cc1S(=O)(=O)N1CCOCC1 | -5.3% | 8.22% (inactive)
39 | Cc1cccc(NC(=O)c2nnn(-c3cccc(C(F)(F)F)c3)c2N)c1 | -5.82% | 3.82% (inactive)
40 | O=C(NCCO)c1cccc(-c2cccc3nccn23)c1 | 4.67% | -6.44% (inactive)
41 | COc1cc(OC)cc(C(=O)NNC(=O)CCOc2ccccc2OC)c1 | -6.59% | 7.42% (inactive)
42 | CC(=O)Nc1ccc(-c2ccnc3c2CC(C(=O)NC(C)C)O3)cc1 (stereo not given) | -1.71% | -1.68% (inactive)
43 | CN(CCc1ccccc1)C(=O)c1cccc(NC(=O)Cc2ccc([N+](=O)[O-])cc2)c1 | -3.23% | -35% (inactive)
44 | O=C(Nc1ccc(C(=O)N2CCCCC2)cc1)c1cccc([N+](=O)[O-])c1 | 5.03% | 3.82% (inactive)
45 | O=C(Nc1ccc(Br)cn1)c1ccc([N+](=O)[O-])o1 | -72.2% | 83.9% (inactive)
46 | Cc1cc(Oc2ccccc2)nc(N2CCOCC2)n1 | 6.77% | -9.8% (inactive)
47 | CN(CC1CCCO1)S(=O)(=O)c1ccc(C(=O)Nc2ccc([N+](=O)[O-])cc2)cc1 (stereo not given) | 3.29% | -15.4% (inactive)
48 | CCCNC(=O)c1cc(C2CCCCN2S(=O)(=O)c2cn(C)cn2)on1 (stereo not given) | 4.91% | 3.78% (inactive)
49 | CN1CCC(N(C)S(=O)(=O)c2ccc(NC(=O)c3cccc(C#N)c3)cc2)CC1 | -3.7% | 15.9% (inactive)
50 | O=C(Nc1ccc(OC(F)(F)F)cc1)c1ccc2c(c1)no[n+]2[O-] | -44.5% | 57.3% (active)
